# D2 ag-1: human D2 receptor agonism in beta-arrestin assay; actives 0.084% (n = 360,000); DiscoveRx PathHunter D2 beta-arrestin, luminescence, 90 min; 100% = 57 uM dopamine signal; activation, % (no concentration beside the values); AID 624465; in the data active = activation above about 40%; inconclusive = between about 15% and that limit
# Target sequence (P14416 whole entry, looked up): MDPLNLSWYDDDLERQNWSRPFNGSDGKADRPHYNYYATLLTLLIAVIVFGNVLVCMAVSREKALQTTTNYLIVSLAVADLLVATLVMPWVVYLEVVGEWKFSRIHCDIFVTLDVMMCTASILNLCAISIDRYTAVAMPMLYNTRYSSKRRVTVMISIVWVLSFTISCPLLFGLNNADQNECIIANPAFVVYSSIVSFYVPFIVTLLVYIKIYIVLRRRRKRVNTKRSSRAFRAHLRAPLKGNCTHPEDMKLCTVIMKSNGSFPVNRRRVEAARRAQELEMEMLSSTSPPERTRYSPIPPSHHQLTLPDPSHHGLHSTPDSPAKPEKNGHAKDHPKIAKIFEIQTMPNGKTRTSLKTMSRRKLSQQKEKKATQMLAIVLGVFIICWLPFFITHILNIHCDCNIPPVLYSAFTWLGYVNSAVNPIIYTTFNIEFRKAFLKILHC
#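 DiscoveRx PathHunter D2 beta-arrestin cells (2,100/well) attached overnight, then compound-stimulated 90 min at 37 C in HBSS/10 mM HEPES/0.1% Tween-20 buffer; beta-galactosidase complementation read by luminescence after 1 h at ambient temperature. Dopamine 57 uM final (EC100) as control.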
# D2 ag-2: D2 dopamine receptor (human) agonism | P14416 | HEK293 T-REx D2 cells, calcium flux agonist mode | activation, % at 2 µM | actives 0.53% (n = 340,000) | AID 485358;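 active = activation over 3 SD above normal in the single-dose calcium agonist read, cut at about 30% in these data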; also: 0% is about no effect
#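 HEK293 Trex D2 cells, tetracycline-induced, o/n 30 C 5% CO2; no-wash Ca dye, RT 30–90 min; 10-cycle baseline, 23 nl cpd added, kinetic Ca read 180 s; agonist hits = positive Ca response.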
# D2 antagonist: antagonizes the human D2 dopamine receptor. actives 2% (n = 340,000). P14416. HEK293 TREx D2 cells, calcium flux, dopamine EC80. inhibition, % at 10 µM; in the data active = inhibition above about 30%; inactive = below that, where a call was filed; also: 0% is about no effect
#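 Compounds are added to dye-loaded, induced HEK293 T-REx cells coupled to calcium release via D2; after a 3 min kinetic read an EC80 dopamine stimulus is given and fluorescence is recorded for 3 more min.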
# D2 PAM-1: potentiates the human D2 dopamine receptor allosterically. DiscoveRx D2 beta-arrestin cells, luminescence, 90 min; 100% = 57 uM dopamine signal. potentiation, % (test concentration not listed). actives 0.23% (n = 360,000); in the data active = potentiation above about 50%; inconclusive = mostly about 30% to 49%
#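 D2 cells co-treated with compound plus 50 nM dopamine (EC20) for 90 min at 37 deg C to detect potentiation. Beta-arrestin recruitment was read as enzyme-fragment luminescence after 1 h at ambient temperature. Full response was set by 57 uM dopamine.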
# D2 PAM-2: positively modulates the human D2 dopamine receptor allosterically. P14416. HEK293 T-REx D2, calcium flux, EC20 dopamine potentiation. potentiation, % at 10 µM. actives 0.34% (n = 340,000). AID 485347;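 active = potentiation over 3 SD above the plate norm, cut at about 30% in these data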; also: 0% is about no effect
#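 Using a no-wash calcium dye in inducible, force-coupled HEK293 Trex cells expressing D2, we tracked fluorescence each second for 180 s after compound, then for 180 s after EC20 dopamine to detect augmented signalling.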
# Active calls of the source: *; ? = inconclusive; . = not tested or not shown. This is a sample that favours compounds with a hit; in the whole collection about 2.4% have one here.
SMILES,D2 ag-1,D2 ag-2,D2 antagonist,D2 PAM-1,D2 PAM-2
CCOCCCN(C)C1CCN(C(=O)c2oc3ccccc3c2NC(=O)COc2ccc(F)cc2)CC1,-8,1,50*,-37,-26
CCSc1nc2c(c(=O)[nH]c(=O)n2C)n1C/C=C(/C)Cl,-1,0,3,4,48*
COCCN1Cc2cccc(C(=O)Nc3ccc(C)cc3)c2C1=O,2,1,41*,0,4
COc1cc2ccccc2cc1C(=O)OCC(=O)c1c(N)n(C)c(=O)n(C)c1=O,-1,0,52*,-21,1
O=C(O)CNC(=O)c1ccc(NC(=O)/C(=C/c2ccccc2)NC(=O)c2ccco2)cc1,-6,1,3,-11,3
O=C(O)C1CCCCC1C(=O)Nc1ccc(S(=O)(=O)N2CCCCCC2)cc1 (stereo not given),-7,0,-28,-2,-4
C=C(C)COc1ccc(-c2[nH]ncc2-c2ccccc2)c(O)c1,7,0,-6,84*,7
O=C1/C(=C/c2ccc(N3CCCC3)cc2)NC(=S)N1C1CC1,-1,48*,-20,-16,-12
OC(c1ccc(F)c(F)c1)c1nc(-c2ccc3c(c2)OCO3)cs1 (stereo not given),-1,.,.,-2,.
CC(C)c1ccc(Nc2c(-c3ccc(N(C)C)cc3)nc3cnccn23)cc1,.,0,.,.,-7
CCOC(=O)N1CCC(NC(=O)c2ccccc2C(=O)O)CC1,-1,0,-6,0,-1
CCc1nn(CC(=O)NCCCN2CCN(C)CC2)c(=O)c2cc3sc(C)cc3n12,-2,1,3,-16,1
O=C(NNC(=S)NC(=O)C12CC3CC(CC(C3)C1)C2)c1ccncc1,-9,66*,18,-38,-20
COc1ccc(-c2nc(CN3CCC(C(=O)NCc4ccc(C)cc4)CC3)c(C)o2)cc1OC,.,-1,.,.,-5
CCOC(=O)C1CCCN(C(=O)c2cn(CC)c3ccc(S(=O)(=O)N(C)C)cc3c2=O)C1 (stereo not given),-2,2,35*,0,-2
CSCc1ccc(C(=O)OCC(=O)NC2CCCC2)o1,-3,.,.,-12,.
COc1cccc(NC(=O)CN(C)C(=O)c2cccc(NS(=O)(=O)c3ccccc3)c2)c1,0,0,32*,-2,-10
Cc1ccc(N(C(=O)c2csnn2)C(C(=O)NC(C)(C)C)c2cccs2)cc1 (stereo not given),-1,0,7,-9,9
CCn1cc(C(=O)N2CCN(c3ccccc3)CC2)c(=O)c2cc(S(=O)(=O)N3CCC(C)CC3)ccc21,.,0,.,.,16
O=C1C=C(c2ccc3ncccc3c2)C[C@@H](c2ccc(Cl)cc2)C1,-2,1,-8,-3,17
COCCn1c(C)cc(/C=C2/SC(=O)N(CC(=O)N3CCCC3)C2=O)c1C,-3,2,34*,0,-1
CCOC(=O)Cn1c(CN2CCN(c3cccc(Cl)c3)CC2)nc2c1c(=O)[nH]c(=O)n2C,-4,0,30*,-7,-25
COC(=O)NC(=S)Nc1ccc(Oc2ccc(Cl)cc2Cl)c(Cl)c1,-1,.,.,-7,36*
CC1CC(C)CN(S(=O)(=O)c2ccc(NC(=O)C3CSC4(C)CCC(=O)N34)cc2)C1 (stereo not given),-3,0,-11,-1,30*
CC(=O)Nc1ccc(NC(=O)Nc2cccc(Cl)c2)cc1,-5,0,16,-25,-5
SMILES,D2 ag-1,D2 ag-2,D2 antagonist,D2 PAM-1,D2 PAM-2
COc1cc(OC)c(N(C)C(=O)c2cn(C3CCCC3)c(=O)c3c2c2ccccc2n3C)cc1Cl,.,.,.,.,9
CC(C)CCN1CCN(Cc2cccc(C(F)(F)F)c2)CC1CCO (stereo not given),1,-2,76*,-17,-33
Clc1ccccc1OCCCCN1CCCC1,-3,-1,-22,-26,-18
CC(=O)N1CCc2cc(Br)cc(S(=O)(=O)NCCc3cccc(C)c3)c21,.,2,.,.,-17
O=C(Nc1cc(C(F)(F)F)ccc1Cl)C1CCN(c2nnc(-n3cccc3)s2)CC1,0,0,62*,-22,-18
CCn1c(CC(=O)Nc2ccccc2Cl)nnc1SCC(=O)NC1CCCC1,-5,0,34*,-8,-2
CCCCNC(=O)NCCN1CCOCC1,-1,1,-22,0,-1
CN(C)C(=O)c1ccc2c(c1[N+](=O)[O-])C(=O)c1ccccc1C2=O,?,.,.,68*,.
N#Cc1c(NC(=S)NC(=O)c2ccccc2)sc2c1CCN(CCc1ccccc1)C2,.,44*,0,.,-4
COc1ccc(C(=O)c2nccc3cc(OC)c(OC)cc23)cc1OC,?,0,-16,94*,15
O=C(C[n+]1ccccc1)N/N=C/c1ccccc1F,-9,1,-6,-7,-3
Cc1ccccc1OCCC(=O)N1CCN(S(=O)(=O)c2ccc(Br)cc2)CC1,-3,-1,55*,-24,4
c1ccc(CN2CCC3(CCCc4ccccc43)CC2)cc1,-1,0,43*,-25,-13
COc1ccc(NC(=O)CCOc2ccccc2)c(OC)c1,-3,-1,36*,18,8
O=C(c1cc(S(=O)(=O)N2CCOCC2)ccc1Cl)N1CCN(c2ccccn2)CC1,3,0,-3,1,-7
O=C(c1ccc(Cl)cc1)N1CCN(c2cccc3[nH]ccc23)CC1,-4,6,9,-6,2
O=C(COc1ccccc1Cl)Nc1ccc(OCc2cc(=O)n3ccsc3n2)cc1,.,1,.,.,3
Cc1ccc(C(NC(N)=O)c2ccccc2)cc1 (stereo not given),1,0,40*,-2,5
O=C(NC1CCCCC1)c1ccc2c(c1)N(Cc1ccccc1Cl)C(=O)c1ccccc1S2,.,-1,.,.,4
CN(C(=O)CS(=O)(=O)Cc1ccccc1Cl)c1ccccc1,1,0,3,4,-12
COc1ccc(C(C)=O)cc1COC(=O)CSCC(=O)Nc1ccc(C)cc1,-4,-1,30*,-31,-27
c1ccc(-c2noc(CN3CCN(c4ccccc4)CC3)n2)cc1,3,.,.,-3,.
COc1ccccc1CN1C[C@@H]2C[C@@H](c3ccc(C)c(C)c3)N3CCC[C@@]23C1=O,-3,0,35*,-6,-2
Cc1ccc(-c2csc3ncnc(SCC(=O)NCC4CCCO4)c23)cc1 (stereo not given),0,0,9,-1,18
N/C(Cc1ccc([N+](=O)[O-])cc1)=N\OC(=O)c1ccco1,53*,.,.,21,.
S=C(Nc1ccc(Cl)cc1)c1nc2ccccc2s1,-3,0,-7,-18,2
O=C(Nc1ccc(Cl)cc1Cl)Nn1cnnc1,-5,1,-9,-15,-2
COC(=O)/C(=C/c1ccc(OC)cc1)NC(=O)c1ccco1,-1,0,8,4,-4
CCN(CC)CCCNC(=S)N1CCN(c2nc(-c3ccccc3)cs2)CC1,0,0,33*,-14,-9
